For five compounds, composite z-score and z-score results are on record in PubChem BioAssay.

The nature of experiment [1]: small molecules captured by biotinylated probe aFSTL3 – biochemical, small-molecule microarray, fluorescence 635/667, stem cell growth factor project, primary screen (AID 1064).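 Note: measures binding of the biotinylated anti-FSTL3 antibody to printed compounds.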 Particulars: higher = more signal.
Experiment [2] in a line: binders from COS7 lysate, DM2A8 probe, primary screen, torsin A project, cell lysate, small-molecule microarray, fluorescence 635/667 (AID 1065). Particulars: higher = more signal, COS7 lysate expressing mutant human TOR1A.
Experiment [3] can be described thus: small molecules captured by biotinylated probe aFGF2 – biochemical, small-molecule microarray, fluorescence 635/667, stem cell growth factor project, primary screen (AID 1067).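 Note: measures binding of biotinylated aFGF2 protein to printed compounds on slides; z-score merges feature fluorescence and signal-to-noise across triplicate slides.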 Particulars: higher = more signal.
Experiment [4] can be described thus: small molecules captured by biotinylated probe aFGF10 – biochemical, small-molecule microarray, fluorescence 635/667, stem cell growth factor project, primary screen (AID 1071).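 Note: score merges 667 nm spot intensity and signal to noise from triplicate slides.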 The note with it: higher = more signal.
Experiment [5] addresses Neurogenic locus notch homolog protein 2 (Homo sapiens) (UniProt Q04721). Description: small molecules binding Notch2 protein – biochemical, small-molecule microarray, 635 nm fluorescence, stem cell growth factors, primary screen (AID 1073). Particulars: higher = more signal.
For experiment [6], the target named is Pro-neuregulin-1, membrane-bound isoform (Homo sapiens) (UniProt Q02297). Nature of the experiment: small molecules binding neuregulin-1 protein – biochemical, small-molecule microarray, fluorescence 635/667, psychiatric disease protein project, primary screen (AID 1075).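 Note: score combines 667 nm spot fluorescence with signal to noise.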 Particulars: NRG1 binding, 635 nm fluorescence, higher = more signal.
Sequence of Pro-neuregulin-1, membrane-bound isoform (Homo sapiens) (Q02297 whole entry, looked up, the tested form may be a part, canonical isoform): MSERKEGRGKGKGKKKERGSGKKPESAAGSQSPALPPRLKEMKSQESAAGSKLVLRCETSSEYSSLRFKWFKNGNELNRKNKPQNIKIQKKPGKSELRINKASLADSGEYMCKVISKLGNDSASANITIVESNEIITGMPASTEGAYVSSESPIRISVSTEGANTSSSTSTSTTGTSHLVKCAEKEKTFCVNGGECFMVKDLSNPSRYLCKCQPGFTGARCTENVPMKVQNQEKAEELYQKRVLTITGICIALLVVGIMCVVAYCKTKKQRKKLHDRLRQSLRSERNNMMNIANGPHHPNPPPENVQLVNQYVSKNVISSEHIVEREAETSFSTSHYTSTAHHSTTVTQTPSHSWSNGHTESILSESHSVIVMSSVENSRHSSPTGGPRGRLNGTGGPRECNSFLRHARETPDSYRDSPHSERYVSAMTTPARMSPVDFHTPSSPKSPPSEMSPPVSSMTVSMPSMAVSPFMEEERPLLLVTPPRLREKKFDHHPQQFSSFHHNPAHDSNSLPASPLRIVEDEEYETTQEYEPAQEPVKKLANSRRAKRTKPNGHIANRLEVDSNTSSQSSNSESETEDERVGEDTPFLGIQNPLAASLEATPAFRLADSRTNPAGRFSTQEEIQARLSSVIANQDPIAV
The subject of experiment [7] is Neuregulin-1 EGF-like domain. Nature of the experiment: small molecules binding NRG1 EGF domain – biochemical, small-molecule microarray, 635 nm fluorescence, primary screen (AID 1081).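 Note: binding of the protein to compounds printed on small-molecule microarray slides.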 Particulars: higher = more signal.
The nature of experiment [8]: FRG1 expression reporter modulators in myotubes – cell-based, C2C12 myotubes, firefly/Renilla luciferase, luminescence, FRG1 inhibition for FSHD, primary screen (AID 1084). Particulars: FRG1 promoter luciferase, higher = more signal, called active from +8 up or from −8 down.
The nature of experiment [9]: small molecules captured by biotinylated probe aFST – biochemical, small-molecule microarray, fluorescence 635/667, stem cell growth factor project, primary screen (AID 1086).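 Note: score merges 667 nm fluorescence with signal-to-noise of each printed compound spot.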 Particulars: higher = more signal.
Experiment [10] in a line: binders of probe aHhip on microarray, primary screen, stem cell growth factor project, biochemical, small-molecule microarray, fluorescence 635/667 (AID 1087).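 Note: score merges spot fluorescence at 667nm with spot signal to noise ratio.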 Particulars: higher = more signal.
Experiment [11] deals with PRMT1 (protein arginine N-methyltransferase 1). Description: small molecules binding arginine methyltransferase PRMT1 – biochemical, small-molecule microarray, 635 nm fluorescence, primary screen (AID 1088).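 Note: binding of Prmt1 protein to compounds spotted on small-molecule microarray slides.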 Particulars: higher = more signal.
The nature of experiment [12]: growth effects on S. cerevisiae YJM789 – YJM789 clinical isolate, OD600, 24 h, basal, primary screen (AID 1089).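 Note: growth of clinical yeast isolate S. cerevisiae YJM 789 seeded 1000 cells per well; test concentration not given here.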 The note with it: higher = more signal, called active from +8 up or from −8 down.
Experiment [13] in a line: S. pombe growth modifiers, basal conditions – strain 972, OD600, 24 h, no modulator, primary screen (AID 1090).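 Note: basal condition with compound alone and no growth modifier present; test concentration not given here.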 Particulars: S. pombe 972 growth, higher = more signal, called active from +8 up or from −8 down.
Experiment [14] can be described thus: budding yeast growth modifiers under rapamycin – strain BY4716, OD600, 96 h, primary screen (AID 1091). Note: test concentration not given here. The note with it: S. cerevisiae BY4716 + rapamycin, higher = more signal, called active from +8 up or from −8 down.
Experiment [15] deals with Torsin-1A-interacting protein 2 (Homo sapiens) (UniProt Q8NFQ8). Description: small molecules binding lysate-expressed LULL1 – cell lysate, human LULL1 lysate, 635/667 nm fluorescence, primary screen (AID 1092).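 Note: probe is lysate of COS7 cells overexpressing human LULL1; score merges per-feature 667 nm fluorescence with signal-to-noise.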 Particulars: small-molecule microarray, hLULL1 lysate binding, 635 nm fluorescence; higher = more signal.
Sequence of Torsin-1A-interacting protein 2 (Homo sapiens) (Q8NFQ8 whole entry, looked up): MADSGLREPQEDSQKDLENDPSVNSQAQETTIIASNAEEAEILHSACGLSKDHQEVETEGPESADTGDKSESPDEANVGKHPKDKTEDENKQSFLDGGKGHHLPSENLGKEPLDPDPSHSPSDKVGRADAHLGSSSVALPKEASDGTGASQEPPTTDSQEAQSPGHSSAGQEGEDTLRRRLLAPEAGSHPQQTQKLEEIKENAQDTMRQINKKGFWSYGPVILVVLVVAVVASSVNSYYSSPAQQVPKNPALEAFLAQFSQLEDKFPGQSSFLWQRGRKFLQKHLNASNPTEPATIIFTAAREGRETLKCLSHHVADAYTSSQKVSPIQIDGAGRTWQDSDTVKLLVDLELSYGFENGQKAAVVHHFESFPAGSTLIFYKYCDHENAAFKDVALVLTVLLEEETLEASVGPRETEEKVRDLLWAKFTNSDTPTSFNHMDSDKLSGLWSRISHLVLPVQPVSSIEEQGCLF
The nature of experiment [16]: optical density change of DRC41 E. coli – strain DRC41, OD650, 24 h, E. coli filamentation project, primary screen (AID 1093).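 Note: MC1000 strain lacking acrAB efflux and sulA so SOS filamentation is blocked; test concentration not given here.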 Particulars: E. coli DRC41 growth, higher = more signal, called active from +8 up or from −8 down.
A short description of experiment [17]: probe aLefty2 binding to arrayed compounds – biochemical, biotinylated probe, 635/667 nm fluorescence, primary screen (AID 1094).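 Note: score merges spot fluorescence near 667 nm with spot signal-to-noise ratio.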 The note with it: small-molecule microarray, higher = more signal.
Experiment [18] deals with Noggin (protein binding on small-molecule microarray). Description: small molecules binding Noggin protein – biochemical, 635/667 nm fluorescence, primary screen (AID 1095).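 Note: score merges 667 nm feature fluorescence with signal to noise over triplicate slides.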 Particulars: 635 nm fluorescence, higher = more signal.
The target in experiment [19] is Neurogenic locus notch homolog protein 3 (Homo sapiens) (UniProt Q9UM47). Nature of the experiment: small molecules binding NOTCH3 protein – biochemical, 635/667 nm fluorescence, primary screen (AID 1096). Particulars: small-molecule microarray, 635 nm fluorescence, higher = more signal.
Sequence of Neurogenic locus notch homolog protein 3 (Homo sapiens) (Q9UM47 whole entry, looked up): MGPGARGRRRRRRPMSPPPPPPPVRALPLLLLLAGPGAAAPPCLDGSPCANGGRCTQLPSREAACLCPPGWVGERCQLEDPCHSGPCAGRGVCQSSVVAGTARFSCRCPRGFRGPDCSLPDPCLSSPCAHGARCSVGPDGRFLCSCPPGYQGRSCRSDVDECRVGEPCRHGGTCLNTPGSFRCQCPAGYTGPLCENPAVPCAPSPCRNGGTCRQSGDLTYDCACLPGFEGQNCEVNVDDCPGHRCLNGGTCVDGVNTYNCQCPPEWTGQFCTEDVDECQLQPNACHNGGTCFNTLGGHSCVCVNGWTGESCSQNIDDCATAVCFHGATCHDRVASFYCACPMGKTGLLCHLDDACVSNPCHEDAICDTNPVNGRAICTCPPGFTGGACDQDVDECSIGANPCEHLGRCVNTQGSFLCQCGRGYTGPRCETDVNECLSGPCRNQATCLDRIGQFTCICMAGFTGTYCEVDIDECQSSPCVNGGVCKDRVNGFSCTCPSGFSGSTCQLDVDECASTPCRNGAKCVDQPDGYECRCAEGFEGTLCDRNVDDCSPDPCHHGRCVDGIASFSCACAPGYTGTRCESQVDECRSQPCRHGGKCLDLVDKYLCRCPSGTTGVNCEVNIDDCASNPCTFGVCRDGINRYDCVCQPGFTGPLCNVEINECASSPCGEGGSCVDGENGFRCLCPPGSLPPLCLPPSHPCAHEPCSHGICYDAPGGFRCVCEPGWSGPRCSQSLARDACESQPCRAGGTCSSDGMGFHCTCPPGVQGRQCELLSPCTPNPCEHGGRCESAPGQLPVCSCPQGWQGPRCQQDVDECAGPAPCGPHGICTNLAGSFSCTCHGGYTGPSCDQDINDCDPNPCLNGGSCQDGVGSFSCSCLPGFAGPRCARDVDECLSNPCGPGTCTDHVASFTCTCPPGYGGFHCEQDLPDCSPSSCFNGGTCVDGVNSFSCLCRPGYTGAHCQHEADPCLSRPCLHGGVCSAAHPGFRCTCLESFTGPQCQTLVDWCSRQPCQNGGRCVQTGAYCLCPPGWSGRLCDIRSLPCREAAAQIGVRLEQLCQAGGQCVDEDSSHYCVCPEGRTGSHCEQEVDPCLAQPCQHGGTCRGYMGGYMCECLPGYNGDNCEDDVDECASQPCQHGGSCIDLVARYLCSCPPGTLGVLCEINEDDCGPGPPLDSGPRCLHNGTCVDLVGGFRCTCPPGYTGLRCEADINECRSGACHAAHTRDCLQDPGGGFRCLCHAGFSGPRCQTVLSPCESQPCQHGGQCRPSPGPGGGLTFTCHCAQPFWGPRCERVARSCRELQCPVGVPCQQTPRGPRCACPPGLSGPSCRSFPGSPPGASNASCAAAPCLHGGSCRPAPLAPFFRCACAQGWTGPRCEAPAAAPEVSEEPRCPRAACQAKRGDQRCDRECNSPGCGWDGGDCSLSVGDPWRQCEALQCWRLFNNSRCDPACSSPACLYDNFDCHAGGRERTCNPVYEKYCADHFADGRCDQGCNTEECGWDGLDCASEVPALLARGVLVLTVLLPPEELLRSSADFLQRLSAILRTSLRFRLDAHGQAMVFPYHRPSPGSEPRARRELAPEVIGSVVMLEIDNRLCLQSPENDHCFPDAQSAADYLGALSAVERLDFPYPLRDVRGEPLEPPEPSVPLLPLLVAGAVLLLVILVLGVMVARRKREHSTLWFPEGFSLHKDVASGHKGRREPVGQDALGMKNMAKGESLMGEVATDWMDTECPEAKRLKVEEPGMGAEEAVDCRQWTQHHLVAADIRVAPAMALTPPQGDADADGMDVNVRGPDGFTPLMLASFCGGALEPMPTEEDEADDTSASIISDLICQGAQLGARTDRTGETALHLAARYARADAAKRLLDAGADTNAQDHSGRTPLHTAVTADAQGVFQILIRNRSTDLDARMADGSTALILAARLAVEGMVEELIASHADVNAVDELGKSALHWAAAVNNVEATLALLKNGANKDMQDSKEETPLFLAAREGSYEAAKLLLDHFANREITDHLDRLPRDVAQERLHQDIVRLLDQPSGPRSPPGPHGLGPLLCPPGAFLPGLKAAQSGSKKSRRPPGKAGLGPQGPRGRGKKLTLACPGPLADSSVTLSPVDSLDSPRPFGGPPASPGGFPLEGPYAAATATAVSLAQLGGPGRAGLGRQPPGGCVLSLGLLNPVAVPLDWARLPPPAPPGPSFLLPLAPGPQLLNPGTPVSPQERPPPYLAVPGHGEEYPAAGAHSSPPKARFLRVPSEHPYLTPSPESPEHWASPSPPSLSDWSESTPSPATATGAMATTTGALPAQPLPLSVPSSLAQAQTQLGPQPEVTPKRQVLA
Experiment [20] can be described thus: probe aEGFR binding to arrayed compounds – biochemical, biotinylated probe, 635/667 nm fluorescence, primary screen (AID 1097).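 Note: probe is a biotinylated anti-EGFR antibody binding compounds printed on slides; score combines fluorescence near 667 nm and signal to noise of each spot.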 The note with it: small-molecule microarray, higher = more signal.

Structures are written as SMILES. Calls of active or inactive are those of the source.

Regarding `COCCOC(=O)N1C(=O)[C@@]2(c3cc(C#CCCO)ccc31)[C@H](c1ccc(OCCO)cc1)N1[C@H](c3ccccc3)[C@H](c3ccccc3)OC(=O)[C@H]1[C@@H]2C(=O)N1CCCCCCC1`, the composite z-score worked out at 3.17 in experiment [1]; 1.15 in [2]; 0.487 in experiment [3]; 1.08 in experiment [4]; 1.37 in experiment [5]; 1.65 in experiment [6]. Also, the composite z-score in experiment [7] stood at 1.16; in experiment [9], 2.65; in experiment [10], 3.2; in [11], 1.54; in [15], 2.82; in experiment [17], 1.62. Further, the composite z-score in experiment [18] was 1.49; in experiment [19] it was 1.04; in experiment [20], 0.611. Besides, the z-score in [8] was 0.278 (inactive); in experiment [12], 0.869 (inactive); in [13] it was 0.277 (inactive); in experiment [14] it was 3.69 (inactive); in experiment [16] it was -0.405 (inactive).
Consider `COCCOC(=O)N1C(=O)[C@@]2(c3ccccc31)[C@H](C(=O)N1CCN(c3ncccn3)CC1)[C@H]1C(=O)O[C@H](c3ccccc3)[C@H](c3ccccc3)N1[C@@H]2c1ccccc1OCCO`, for which the composite z-score in [1] is -0.287; in experiment [2], 0.514; in experiment [3] it was 0.168; in [4], 0.7; in experiment [5], 0.827; in experiment [6], 0.111. Besides, the composite z-score in experiment [7] is 1.13; in experiment [9], 0.244; in experiment [10], -0.0919; in experiment [11], 1.49; in experiment [15] it was 2.61; in [17], -0.0366. Also, the composite z-score was 1.18 in experiment [18], 1.07 in [19] and -0.067 in [20]. The z-score in experiment [8] was -1.12 (inactive); in experiment [12] it was 1.13 (inactive); in [13], 0.185 (inactive); in experiment [14] it was 7.39 (inactive); in experiment [16], 1.97 (inactive).
In the case of `O=C1NC(=O)C2C1C=CC(C(O)c1ccc(B(O)O)cc1)N2Nc1ccc(Cl)cc1Cl` (stereo not given), the composite z-score in experiment [1] was -0.144; in [2] it was -0.397; in [3] it was -0.0095; in [4], 0.454; in [5], 1.11; in [6], 1.16. For the same compound, the composite z-score is 0.955 in [7]; 0.514 in experiment [9]; -0.0645 in [10]; -0.201 in experiment [11]; 1.71 in [15]; 0.126 in experiment [17]. Further, the figures for the composite z-score in [18], in experiment [19] and in [20] were -0.255, 0.287 and -0.0238, respectively. The z-score in experiment [8] is 0.402 (inactive); in experiment [12], 1.33 (inactive); in [13], -0.229 (inactive); in experiment [14], 0.715 (inactive); in experiment [16], -0.758 (inactive).
On to `COC(=O)[C@H](Cc1ccc(O)cc1)N[C@@H](/C=C/C1CC1)[C@H](O)Cc1ccccc1`, for which the composite z-score in experiment [1] was -0.262; in experiment [2], 0.396; in [3] it was -0.187; in experiment [4] it was 0.154; in [5], 0.023; in [6], -0.721. In addition, the composite z-score is -0.776 in [7]; -0.437 in [9]; -0.0994 in experiment [10]; 0.308 in [11]; -0.243 in experiment [15]; -0.251 in experiment [17]. In addition, the composite z-score in [18] is -0.0001; in experiment [19], -0.0155; in experiment [20], -0.0828. Also, the z-score in experiment [8] is -0.269 (inactive); in [12], 0.687 (inactive); in experiment [13], -0.813 (inactive); in experiment [14] it was 0.0393 (inactive); in [16] it was -0.732 (inactive).
Turning to `COc1ccc(C(=O)Nc2ccc(CN3C(=O)[C@@]4(O[C@@H](CCn5cc(CCO)nn5)[C@H]([Si](C)(C)c5ccc(OC)cc5)[C@H]4C)c4ccccc43)cc2)cc1`, the composite z-score in [1] was -0.249; in [2], 0.269; in [3], -0.0613; in experiment [4], 0.462; in experiment [5], 0.534; in experiment [6], 0.587. In addition, the composite z-score in experiment [7] was 1.16; in experiment [9] it was 0.859; in [10], -0.137; in experiment [11], 1.34; in experiment [15], 1.26; in experiment [17], 0.0868. The values for the composite z-score in [18], in experiment [19] and in experiment [20] were 0.926, 1.11 and -0.0271, respectively. In addition, the z-score was -3.59 (inactive) in experiment [8]; 0.704 (inactive) in experiment [12]; -6.58 (inactive) in experiment [13]; 0.377 (inactive) in experiment [14]; -0.583 (inactive) in experiment [16].
